Data reported in PubChem BioAssay (NCATS).
Inconclusive results are not listed. A call without a number means that no potency is given here. A number with no mark means an inactive call. Active and inactive are the calls of the source. Calls come from the whole dose curve; as a rule, active = well fitted curve in the direction sought with a large enough effect; inconclusive = small, poorly fitted or top-dose-only effect, or another doubt; inactive = no such curve, though single readings can be large; an effect the other way counts as inactive or inconclusive.

Columns and labels:
[1] = tested on: NIH3T3; test: Cytotoxic Profiling of Annotated Libraries Using Quantitative High-Throughput Screening (AID 1296008); conditions: Five cell lines viability, CellTiter-Glo ATP luminescence, 48-72 h; max response: active compounds read low; note: nearly all actives have a fitted effect of over 60% in size
In short: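 Cells exposed to compounds for 48 or 72 hr at 37 degrees Celsius. Viability read as ATP-coupled luminescence with CellTiter-Glo after 10 min at room temperature.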

[2] = tested on: MCC-13; test: qHTS assay to identify novel small-molecules to repurpose for Merkel cell carcinoma treatment (AID 1296009); conditions: MCC and control cell lines, CellTiter-Glo viability, 72 h; series mostly up to 46 µM; note: nearly all actives have a fitted effect of over 60% in size
In short: (§1)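 CellTiter-Glo luminescence after 72 hr compound exposure at 37 degree celsius gave cell viability. Libraries NPC and MIPE were run as 8- and 11-point dose responses; RLUs normalized to DMSO (negative) and no-cell (cytotoxicity) controls.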

[3] = tested on: MCC-26; test: as above; conditions: MCC and control cell lines, CellTiter-Glo viability, 72 h; series mostly up to 46 µM
In short: as §1

[4] = tested on: MKL-1; test: as above; conditions: MCC and control cell lines, CellTiter-Glo viability, 72 h; series mostly up to 46 µM
In short: as §1

[5] = tested on: MKL-2; test: as above; conditions: MCC and control cell lines, CellTiter-Glo viability, 72 h; series mostly up to 46 µM
In short: as §1

[6] = tested on: UISO; test: as above; conditions: MCC and control cell lines, CellTiter-Glo viability, 72 h; series mostly up to 46 µM
In short: as §1

[7] = tested on: WaGa; test: as above; conditions: MCC and control cell lines, CellTiter-Glo viability, 72 h; series mostly up to 46 µM
In short: as §1

[8] = tested on: C33A; test: Primary qHTS to identify gynecologic anti-cancer compounds using libraries of approved drugs and bioactive compounds (AID 1345084); conditions: Gynecologic cancer cell panel viability, ATPlite luminescence, 48 h; series mostly up to 57.5 µM; note: nearly all actives have a fitted effect of over 55% in size
In short: (§2)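 ATP-based viability (ATPlite), 1,000 cells/well, 16 h pre-incubation, 48 h compound at 37 C, 5% CO2, 15 min RT before read.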

[9] = tested on: Es-2; test: as above; conditions: Gynecologic cancer cell panel viability, ATPlite luminescence, 48 h; series mostly up to 57.5 µM
In short: as §2

[10] = tested on: HeLa; test: as above; conditions: Gynecologic cancer cell panel viability, ATPlite luminescence, 48 h; series mostly up to 57.5 µM
In short: as §2

[11] = tested on: Hek293T; test: as above; conditions: Gynecologic cancer cell panel viability, ATPlite luminescence, 48 h, control line for the selectivity index; series mostly up to 57.5 µM
In short: as §2

[12] = tested on: JEG-3; test: as above; conditions: Gynecologic cancer cell panel viability, ATPlite luminescence, 48 h; series mostly up to 57.5 µM
In short: as §2

[13] = tested on: OV90; test: as above; conditions: Gynecologic cancer cell panel viability, ATPlite luminescence, 48 h; series mostly up to 57.5 µM
In short: as §2

[14] = tested on: PA-1; test: as above; conditions: Gynecologic cancer cell panel viability, ATPlite luminescence, 48 h; series mostly up to 57.5 µM
In short: as §2

[15] = tested on: SKOV3; test: as above; conditions: Gynecologic cancer cell panel viability, ATPlite luminescence, 48 h; series mostly up to 57.5 µM
In short: as §2

[16] = tested on: CAOV3; test: as above; conditions: Gynecologic cancer cell panel viability, ATPlite luminescence, 48 h; series mostly up to 57.5 µM
In short: as §2

[17] = tested on: CASKI; test: as above; conditions: Gynecologic cancer cell panel viability, ATPlite luminescence, 48 h; series mostly up to 57.5 µM
In short: as §2

[18] = tested on: NIH3T3; test: qHTS assay to identify novel small-molecules to repurpose for Merkel cell carcinoma treatment (AID 1296009); conditions: MCC and control cell lines, CellTiter-Glo viability, 72 h; at 44.8 µM (top of the series) unless noted; note: nearly all actives have a fitted effect of over 60% in size
In short: as §1

[19] = tested on: HEK293T; test: as above; conditions: MCC and control cell lines, CellTiter-Glo viability, 72 h; at 44.8 µM (top of the series) unless noted
In short: as §1
Potency is the fitted concentration of half-maximal effect.

For `Cc1ccc(O)c(-n2nc3ccccc3n2)c1`, the max response [1] was 0.367%, the Potency [2] was “inactive” and the Potency [3] was “inactive”. The Potency [4] was “inactive”, the Potency [5] was “inactive” and the Potency [6] was “inactive”. The Potency [7] was “inactive”, the Potency [8] was “inactive” and the Potency [9] was “inactive”. The Potency [10] was “inactive”, the Potency [11] was “inactive” and the Potency [12] was “inactive”. For the same compound, the Potency [13] was 3.55 µM (active), the Potency [14] was “inactive” and the Potency [15] was “inactive”.
With `O=C(/C=C/c1ccccc1)NCCO` the max response [1] was 3.14%, the Potency [2] was “inactive” and the Potency [3] was “inactive”. The Potency [4] was “inactive”, the Potency [5] was “inactive” and the Potency [6] was “inactive”. For the same compound, the Potency [7] was “inactive”, the Potency [8] was “inactive” and the Potency [16] was “inactive”. For the same compound, the Potency [17] was “inactive”, the Potency [9] was “inactive” and the Potency [10] was “inactive”. For the same compound, the Potency [11] was “inactive”, the Potency [12] was “inactive” and the Potency [13] was “inactive”. The Potency [14] was “inactive” and the Potency [15] was “inactive”.
`CC(=O)c1ccc(OCC(=O)N2CCCCC2)cc1` was tested, and the outcome [1] was “inactive”, the Potency [2] was “inactive” and the Potency [3] was “inactive”. For the same compound, the Potency [4] was “inactive”, the Potency [5] was “inactive” and the outcome [18] was “inactive”. For the same compound, the Potency [6] was “inactive”, the Potency [7] was “inactive” and the Potency [8] was “inactive”. For the same compound, the Potency [16] was “inactive”, the Potency [17] was “inactive” and the Potency [9] was “inactive”. For the same compound, the Potency [10] was “inactive”, the Potency [11] was “inactive” and the Potency [12] was “inactive”. The Potency [13] was “inactive”, the Potency [14] was “inactive” and the Potency [15] was “inactive”.
With `O=C(O)Cc1ccc2c(c1)C(=O)c1ccccc1CO2` the outcome [1] was “inactive”, the Potency [2] was “inactive” and the Potency [3] was “inactive”. The Potency [4] was “inactive”, the Potency [5] was “inactive” and the outcome [18] was “inactive”. For the same compound, the Potency [6] was “inactive”, the Potency [7] was “inactive” and the Potency [8] was “inactive”. For the same compound, the Potency [16] was “inactive”, the Potency [17] was “inactive” and the Potency [9] was “inactive”. The Potency [10] was “inactive”, the Potency [11] was “inactive” and the Potency [12] was “inactive”. For the same compound, the Potency [13] was “inactive”, the Potency [14] was “inactive” and the Potency [15] was “inactive”.
In the case of `CCNC(=O)[C@H]1O[C@@H](n2cnc3c(N)nc(NCCc4ccc(CCC(=O)O)cc4)nc32)[C@H](O)[C@@H]1O`, the max response [1] is reported as -6.33%, the outcome [19] is reported as “inactive” and the Potency [8] is reported as “inactive”. The Potency [17] was “inactive”, the Potency [9] was “inactive” and the Potency [10] was “inactive”. The Potency [11] was “inactive”, the Potency [12] was “inactive” and the Potency [13] was “inactive”. The Potency [14] was “inactive” and the Potency [15] was “inactive”.
In the case of `CCCCCCCCCCCCOCCO`, the max response [1] is reported as 1.59%, the Potency [2] is reported as “inactive” and the Potency [4] is reported as “inactive”. For the same compound, the Potency [5] was “inactive”, the Potency [6] was “inactive” and the Potency [7] was “inactive”. The Potency [8] was “inactive”, the Potency [16] was “inactive” and the Potency [17] was “inactive”. The Potency [9] was “inactive”, the Potency [10] was “inactive” and the Potency [11] was “inactive”. The Potency [12] was “inactive”, the Potency [13] was “inactive” and the Potency [14] was “inactive”. For the same compound, the Potency [15] was “inactive”.
In the case of `Cc1c(C(=O)O)c(O)cc2c1C(=O)c1c(O)c([C@@H]3O[C@H](CO)[C@@H](O)[C@H](O)[C@H]3O)c(O)c(O)c1C2=O`, the max response [1] is reported as -21.1%, the Potency [2] is reported as “inactive” and the Potency [3] is reported as “inactive”. The Potency [4] was “inactive”, the Potency [5] was “inactive” and the Potency [6] was “inactive”. The Potency [7] was “inactive”, the Potency [8] was “inactive” and the Potency [16] was “inactive”. For the same compound, the Potency [17] was “inactive”, the Potency [9] was “inactive” and the Potency [10] was “inactive”. For the same compound, the Potency [11] was “inactive”, the Potency [12] was “inactive” and the Potency [14] was “inactive”. The Potency [15] was “inactive”.
`O=C(O)Cc1cccc(-c2cc(CCCCCCc3ccc(O[C@H]4O[C@H](CO)[C@@H](O)[C@H](O)[C@@H]4O)c(-c4cccc(CC(=O)O)c4)c3)ccc2O[C@H]2O[C@H](CO)[C@@H](O)[C@H](O)[C@@H]2O)c1` gave a max response [1] of 2.37%, an activity change, negative = cytotoxicity [2] of 9.04% [at 0.597 µM] and an activity change, negative = cytotoxicity [3] of 4.83% [at 0.597 µM]. For the same compound, the activity change, negative = cytotoxicity [4] was 6.03% [at 0.597 µM], the activity change, negative = cytotoxicity [5] was 5.84% [at 0.597 µM] and the activity change, negative = cytotoxicity [6] was 19.7% [at 0.597 µM]. The activity change, negative = cytotoxicity [7] was 8.43% [at 0.597 µM], the activity change, negative = cytotoxicity [8] was -0.854% [at 0.462 µM] and the activity change, negative = cytotoxicity [17] was -1.06% [at 0.462 µM]. For the same compound, the activity change, negative = cytotoxicity [9] was 2.88% [at 0.462 µM], the activity change, negative = cytotoxicity [10] was 7.81% [at 0.462 µM] and the activity change, negative = cytotoxicity [11] was 0.655% [at 0.462 µM]. For the same compound, the activity change, negative = cytotoxicity [12] was 24.2% [at 0.462 µM], the activity change, negative = cytotoxicity [13] was 11.3% [at 0.462 µM] and the activity change, negative = cytotoxicity [14] was 22.2% [at 0.462 µM].
In the case of `CCCC(=O)OC[C@@H](OC(=O)CCC)[C@@H](OC(=O)CCC)[C@H](Cn1c2nc(=O)[nH]c(=O)c-2nc2cc(C)c(C)cc21)OC(=O)CCC`, the outcome [1] is reported as “inactive”, the Potency [2] is reported as “inactive” and the Potency [4] is reported as 6.68 µM (active). The Potency [5] was 3.35 µM (active), the outcome [18] was “inactive” and the Potency [7] was 4.22 µM (active). For the same compound, the Potency [8] was “inactive”, the Potency [17] was “inactive” and the Potency [9] was “inactive”. The Potency [10] was “inactive”, the Potency [11] was “inactive” and the Potency [14] was “inactive”. The Potency [15] was “inactive”.
For `[O-][n+]1ccccc1SSc1cccc[n+]1[O-]`, the Potency [1] was 0.164 µM (active), the Potency [2] was 0.326 µM (active) and the Potency [4] was 0.231 µM (active). For the same compound, the Potency [5] was 0.58 µM (active), the Potency [6] was 0.092 µM (active) and the Potency [7] was 0.517 µM (active). For the same compound, the Potency [8] was 1.12 µM (active), the Potency [16] was 2.82 µM (active) and the Potency [17] was 2.51 µM (active). For the same compound, the Potency [9] was 1 µM (active), the Potency [10] was “inactive” and the Potency [11] was 0.501 µM (active). The Potency [12] was 2 µM (active), the Potency [13] was 1.78 µM (active) and the Potency [14] was 1.26 µM (active). The Potency [15] was 0.794 µM (active).
For `CCOc1ccc2nc(S(N)(=O)=O)sc2c1`, the outcome [1] was “inactive”, the Potency [2] was “inactive” and the Potency [3] was “inactive”. The Potency [4] was “inactive”, the Potency [5] was “inactive” and the outcome [18] was “inactive”. The Potency [7] was “inactive”, the Potency [8] was “inactive” and the Potency [16] was “inactive”. The Potency [17] was “inactive”, the Potency [9] was “inactive” and the Potency [10] was “inactive”. The Potency [11] was “inactive”, the Potency [12] was “inactive” and the Potency [13] was “inactive”. For the same compound, the Potency [14] was “inactive”.
With `CCNc1nc2c(ncn2[C@H]2C[C@H](O)[C@@H](CO)O2)c(=O)[nH]1` the outcome [1] was “inactive”, the outcome [19] was “inactive” and the outcome [18] was “inactive”. The Potency [8] was “inactive”, the Potency [17] was “inactive” and the Potency [9] was “inactive”. For the same compound, the Potency [10] was “inactive”, the Potency [11] was “inactive” and the Potency [12] was “inactive”. The Potency [13] was “inactive”, the Potency [14] was “inactive” and the Potency [15] was “inactive”.
With `Nc1cc(-c2ccncc2)c[nH]c1=O` the max response [1] was -0.0001%, the Potency [2] was “inactive” and the Potency [4] was “inactive”. For the same compound, the Potency [6] was “inactive”, the Potency [7] was “inactive” and the Potency [8] was “inactive”. For the same compound, the Potency [16] was “inactive”, the Potency [17] was “inactive” and the Potency [9] was “inactive”. The Potency [10] was “inactive”, the Potency [11] was “inactive” and the Potency [12] was “inactive”. For the same compound, the Potency [13] was “inactive” and the Potency [14] was “inactive”.
